Measured values: PubChem BioAssay AID743171 (National Center for Advancing Translational Sciences (NCATS), 2013)
Several values for one entry are separate records, joined by “and”; a condition that tells them apart may be missing. Equal entries are not always repeated. Results filed as inconclusive are left out. Activity calls are given as the source filed them. Calls follow the shape of the dose curve; as a rule, active = well fitted inhibition curve with a large enough effect; inconclusive = small, poorly fitted or top-dose-only effect; inactive = flat fitted curve, though single readings scatter.

target: 15-hydroxyprostaglandin dehydrogenase [NAD(+)] (Homo sapiens) (UniProt P15428); experiment: Extended Characterization of HPGD Inhibitors: Activity in Primary Assay (HPGD); conditions: recombinant HPGD, NADH fluorescence, PGE2 substrate; series mostly up to 57.1 µM
Outline: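 qHTS with several compound concentrations: 15 min room-temperature preincubation with 20 nM final enzyme, then PGE2/NAD+ addition (solution at 30 uM/1 mM). Activity taken as the normalized change in NADH fluorescence (340/450 nm) over four 30-s reads.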

Chain of 15-hydroxyprostaglandin dehydrogenase [NAD(+)] (Homo sapiens) (P15428 whole entry, looked up): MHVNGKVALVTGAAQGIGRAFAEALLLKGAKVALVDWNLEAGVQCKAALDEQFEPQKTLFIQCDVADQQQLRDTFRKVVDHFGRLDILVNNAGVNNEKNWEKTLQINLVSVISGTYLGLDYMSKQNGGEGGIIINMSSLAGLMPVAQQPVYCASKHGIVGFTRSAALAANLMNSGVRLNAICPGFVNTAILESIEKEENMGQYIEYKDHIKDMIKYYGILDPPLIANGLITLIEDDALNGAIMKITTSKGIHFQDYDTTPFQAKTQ

Compound	Potency
O=C(c1ccc2c(c1)ncn2-c1cccc(Cl)c1)N1CCCCC1	12.1 nM (active)
CC(C)(C)c1ccc(-n2cnc3cc(C(=O)N4CCCCC4)ccc32)cc1	54.1 nM (active)
N#Cc1ccccc1CCc1nc2ncc(Br)cc2[nH]1	19200 nM (active)
COc1ccc(CSc2nc3ncc(Br)cc3[nH]2)cc1F	85.7 nM (active)
Cc1cc(-c2nnc3n2CCCCC3)c(C)n1-c1ccccc1	121 nM (active) and 54.1 nM (active) and 68.1 nM (active)
Cc1cccc(-n2cnc3cc(C(=O)NC4CCCCC4)ccc32)c1	3040 nM (active)
CCOC(=O)c1ccc(-n2c(C)cc(-c3nnc4n3CCCCC4)c2C)cc1	38.3 nM (active)
Cc1ccc(-n2c(C)cc(-c3nnc4n3CCCCC4)c2C)cc1	34.1 nM (active)
Cc1cc(-c2nnc3n2CCC3)c(C)n1-c1ccccc1	3040 nM (active)
Cc1cc(-c2nnc3n2CCCCC3)c(C)n1-c1cccc(Cl)c1	34.1 nM (active)
O=C(c1ccc2c(c1)ncn2-c1ccc(Cl)cc1)N1CCCCC1	21.5 nM (active)
O=[N+]([O-])c1cccc(CSc2nc3ncc(Br)cc3[nH]2)c1	68.1 nM (active)
FC(F)(F)c1ccc(-c2nc(-c3nnc4n3CCCCC4)c(C(F)(F)F)o2)cc1	inactive
Cc1ccccc1CSc1nc2ncc(Br)cc2[nH]1	76.4 nM (active)
O=C(c1ccc2c(c1)ncn2-c1ccc(C(F)(F)F)cc1)N1CCCCC1	85.7 nM (active)
